Test results reported in PubChem BioAssay.
Activity calls are given as the source filed them. Unless noted, the rule behind the calls is not given here.

Legend:
[1] = resazurin metabolic signal in HepG2 cells – cell-based, resazurin fluorescence, 24 h, PK04 Diversity Set, profiling panel (AID 1172); settings: HepG2 viability, higher = more signal; note: test concentration not given here
[2] = budding yeast growth changes without added modifier – OD600, strain BY4716, 24 h, basal condition, primary screen (AID 1173); settings: S. cerevisiae BY4716 growth, OD600, 24 h; higher = more signal, called active from +8 up or from −8 down
[3] = viability profiling in MM1S myeloma cells – cell-based, resazurin fluorescence, basal, 24 h, PK04 Diversity Set, profiling panel (AID 1174); settings: higher = more signal, called active from +8 up or from −8 down;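 note: MM1S multiple myeloma cell line; test concentration not given here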
[4] = molecular target: Dihydroorotate dehydrogenase (quinone), mitochondrial (Plasmodium falciparum (isolate 3D7)) (UniProt Q08210); test: inhibition of P. falciparum DHODH – biochemical, C-terminal His tag, absorbance 600 nm, primary screen (AID 1175); settings: PfDHODH enzyme, DCIP absorbance 600 nm; higher = more signal, called active from +8 up or from −8 down;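 note: recombinant parasite enzyme with a five histidine tag at its C terminus; test concentration not given here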
Chain of Dihydroorotate dehydrogenase (quinone), mitochondrial (Plasmodium falciparum (isolate 3D7)) (Q08210 whole entry, looked up): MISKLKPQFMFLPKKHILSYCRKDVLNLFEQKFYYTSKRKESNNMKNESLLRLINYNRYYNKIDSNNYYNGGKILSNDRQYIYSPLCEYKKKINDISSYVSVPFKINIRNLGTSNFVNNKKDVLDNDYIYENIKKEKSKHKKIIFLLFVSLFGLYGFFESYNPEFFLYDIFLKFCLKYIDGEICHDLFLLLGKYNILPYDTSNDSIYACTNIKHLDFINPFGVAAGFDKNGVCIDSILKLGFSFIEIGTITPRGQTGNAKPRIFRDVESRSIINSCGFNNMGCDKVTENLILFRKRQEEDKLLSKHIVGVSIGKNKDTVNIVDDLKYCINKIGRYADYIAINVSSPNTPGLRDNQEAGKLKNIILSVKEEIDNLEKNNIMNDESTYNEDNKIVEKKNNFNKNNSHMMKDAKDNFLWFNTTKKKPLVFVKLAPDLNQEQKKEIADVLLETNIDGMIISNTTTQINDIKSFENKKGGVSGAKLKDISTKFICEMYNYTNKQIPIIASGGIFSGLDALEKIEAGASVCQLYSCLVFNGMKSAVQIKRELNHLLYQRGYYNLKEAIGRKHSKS

[5] = inhibition of PAO1 biofilm formation – strain PAO1, LB-PBS medium, absorbance 600 nm, primary screen (AID 1176); note: test concentration not given here; settings: P. aeruginosa PAO1 growth/biofilm, A600, 12 h; higher = more signal
[6] = growth modulation of vineyard yeast isolate – strain RM11-1a, OD600, basal, 24 h, primary screen (AID 1177);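 note: cultures grown under basal conditions with no added stressor; test concentration not given here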; settings: S. cerevisiae RM11-1a growth, OD600, 24 h; higher = more signal, called active from +8 up or from −8 down
[7] = growth of efflux-deficient E. coli DRC39 – strain DRC39, OD650, 24 h, E. coli filamentation inducers, primary screen (AID 1178);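 note: growth measured as culture turbidity by optical density at 650 nm; test concentration not given here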; settings: E. coli DRC39 acrAB, higher = more signal, called active from +8 up or from −8 down
[8] = growth of efflux-deficient E. coli DRC39 – strain DRC39, OD650, 48 h, E. coli filamentation inducers, primary screen (AID 1179);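 note: screen aims at cell division blockers that make cells filament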; settings: E. coli DRC39 delta-acrAB growth, higher = more signal, called active from +8 up or from −8 down
[9] = viability profiling in RPMI8226 myeloma cells – cell-based, resazurin fluorescence, basal, 24 h, PK04 Diversity Set, profiling panel (AID 1180); settings: higher = more signal;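 note: RPMI8826 multiple myeloma cell line at 5000 cells per well; test concentration not given here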
[10] = molecular target: E3 ubiquitin-protein ligase XIAP (Homo sapiens) (UniProt P98170); test: small molecules binding XIAP protein – biophysical, small-molecule microarray, fluorescence 635 nm, primary screen (AID 1181); settings: higher = more signal;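 note: score merges 667 nm emission and signal to noise over triplicate slides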
Chain of E3 ubiquitin-protein ligase XIAP (Homo sapiens) (P98170 whole entry, looked up): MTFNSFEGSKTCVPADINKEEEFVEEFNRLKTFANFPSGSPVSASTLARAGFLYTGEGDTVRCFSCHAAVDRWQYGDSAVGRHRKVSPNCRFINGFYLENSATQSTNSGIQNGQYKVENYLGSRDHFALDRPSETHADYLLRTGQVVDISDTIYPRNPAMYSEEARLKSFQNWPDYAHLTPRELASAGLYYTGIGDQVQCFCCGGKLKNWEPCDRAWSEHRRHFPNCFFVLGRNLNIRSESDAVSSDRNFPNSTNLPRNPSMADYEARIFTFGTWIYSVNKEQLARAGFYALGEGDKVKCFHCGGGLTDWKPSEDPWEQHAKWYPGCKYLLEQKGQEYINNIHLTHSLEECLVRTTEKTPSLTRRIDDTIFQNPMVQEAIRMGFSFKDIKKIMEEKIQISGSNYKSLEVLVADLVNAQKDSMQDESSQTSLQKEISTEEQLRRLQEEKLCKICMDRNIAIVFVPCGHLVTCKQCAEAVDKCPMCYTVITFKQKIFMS

## CN1C(=O)C2C=CC(C(O)C3=C[C@H]4C[C@@H](C3)C4(C)C)N(Nc3ccccc3)C2C1=O (stereo not given in full)
[1]
  z-score: -0.3
[2]
  z-score: 0.0844 (inactive)
[3]
  z-score: -0.419 (inactive)
[4]
  composite z-score: -0.0435 (inactive)
[5]
  z-score: 2.14 (inactive)
[6]
  z-score: 0.602 (inactive)
[7]
  z-score: -0.328 (inactive)
[8]
  z-score: -0.369 (inactive)
[9]
  z-score: -0.52
[10]
  composite z-score: -0.174

## O=C1C2C=CC(C(O)C(c3ccccc3)c3ccccc3)N(n3cnnc3)C2C(=O)N1Cc1ccccc1 (stereo not given)
[1]
  z-score: 0.264
[2]
  z-score: -1.94 (inactive)
[3]
  z-score: -1.15 (inactive)
[4]
  composite z-score: -0.436 (inactive)
[5]
  z-score: 0.285 (inactive)
[6]
  z-score: -0.255 (inactive)
[7]
  z-score: -0.514 (inactive)
[8]
  z-score: -0.305 (inactive)
[9]
  z-score: -1.11
[10]
  composite z-score: 0.223

## C=CCOC(=O)[C@H]1[C@@H]2C(=O)O[C@@H](c3ccccc3)[C@@H](c3ccccc3)N2[C@@H](c2ccc(OCCOC(=O)[C@@H]3C[C@@H]4C(=O)N[C@@H](CCCC[N+](C)(C)C)C(=O)N4[C@@H]3c3ccc(O)cc3)cc2)[C@]12C(=O)Nc1ccccc12
[1]
  z-score: 0.863
[2]
  z-score: -3.17 (inactive)
[3]
  z-score: 0.844 (inactive)
[4]
  composite z-score: -2.77 (inactive)
[5]
  z-score: 0.988 (inactive)
[6]
  z-score: 0.545 (inactive)
[7]
  z-score: 0.0865 (inactive)
[8]
  z-score: -0.661 (inactive)
[9]
  z-score: 1.16
[10]
  composite z-score: 0.0055

## CN(C)CCCC[C@@H]1NC(=O)[C@H]2C[C@@H](C(=O)NCCCCCNC(=O)CS)[C@@H](c3cccc(OCCO)c3)N2C1=O
[1]
  z-score: 0.373
[2]
  z-score: -0.646 (inactive)
[3]
  z-score: -0.212 (inactive)
[4]
  composite z-score: -0.286 (inactive)
[5]
  z-score: 0.643 (inactive)
[6]
  z-score: -0.569 (inactive)
[7]
  z-score: -0.197 (inactive)
[8]
  z-score: -0.32 (inactive)
[9]
  z-score: -0.421
[10]
  composite z-score: -0.244

## COCCOC(=O)N1C(=O)[C@@]2(c3cc(C#Cc4ccc(OC)cc4)ccc31)[C@H](c1ccccc1OCCO)N1[C@H](c3ccccc3)[C@H](c3ccccc3)OC(=O)[C@H]1[C@@H]2C(=O)N1CCN(c2ncccn2)CC1
[1]
  z-score: 0.214
[2]
  z-score: 2.12 (inactive)
[3]
  z-score: -0.539 (inactive)
[4]
  composite z-score: 0.478 (inactive)
[5]
  z-score: 1.64 (inactive)
[6]
  z-score: 3.89 (inactive)
[7]
  z-score: 0.0722 (inactive)
[8]
  z-score: 0.857 (inactive)
[9]
  z-score: 0.0636
[10]
  composite z-score: 0.397

## CC(C)c1ccc(NN2C(C(O)C(c3ccccc3)c3ccccc3)C=CC3C(=O)N(c4ccccc4)C(=O)C32)cc1 (stereo not given)
[1]
  z-score: -1.49
[2]
  z-score: -0.141 (inactive)
[3]
  z-score: -1.35 (inactive)
[4]
  composite z-score: 0.704 (inactive)
[5]
  z-score: 0.642 (inactive)
[6]
  z-score: 1.17 (inactive)
[7]
  z-score: -1.39 (inactive)
[8]
  z-score: -1.47 (inactive)
[9]
  z-score: -0.912
[10]
  composite z-score: -0.0525

## CN1C(=O)C2C=CC(C(O)Cc3ccccc3)N(Nc3ccccc3)C2C1=O (stereo not given)
[1]
  z-score: -0.355
[2]
  z-score: -0.836 (inactive)
[3]
  z-score: -0.808 (inactive)
[4]
  composite z-score: 0.295 (inactive)
[5]
  z-score: 1.07 (inactive)
[6]
  z-score: 0.217 (inactive)
[7]
  z-score: -0.553 (inactive)
[8]
  z-score: -0.801 (inactive)
[9]
  z-score: -0.541
[10]
  composite z-score: -0.189

## C[N+](C)(C)CCCCNC(=O)[C@H]1C[C@H]2C(=O)N[C@@H](Cc3ccccc3)C(=O)N2[C@H]1c1ccc(O)cc1
[1]
  z-score: -1.87
[2]
  z-score: 0.606 (inactive)
[3]
  z-score: -0.0345 (inactive)
[4]
  composite z-score: -30.9 (active)
[5]
  z-score: 0.516 (inactive)
[6]
  z-score: 0.644 (inactive)
[7]
  z-score: 0.783 (inactive)
[8]
  z-score: 1.17 (inactive)
[9]
  z-score: -0.9
[10]
  composite z-score: -0.355

## C=C(COC)/C(=C/C[C@H](OC(=O)c1ccncc1)c1ccc(OCCO)cc1)c1cnc2ccccc2c1
[1]
  z-score: 0.444
[2]
  z-score: -0.309 (inactive)
[3]
  z-score: -0.389 (inactive)
[4]
  composite z-score: -3.5 (inactive)
[5]
  z-score: 0.424 (inactive)
[6]
  z-score: -0.401 (inactive)
[7]
  z-score: -0.802 (inactive)
[8]
  z-score: -0.679 (inactive)
[9]
  z-score: -0.342
[10]
  composite z-score: -0.174

## CC1CC/C=C\[C@H]2OC34C=CCN(C(C)(C)C)C(=O)[C@H]3N(CCCCCCO)C(=O)[C@@H]4C2C(=O)O1 (stereo not given in full)
[1]
  z-score: -0.0231
[2]
  z-score: -0.51 (inactive)
[3]
  z-score: -1.72 (inactive)
[4]
  composite z-score: -1.07 (inactive)
[5]
  z-score: -0.401 (inactive)
[6]
  z-score: 0.0296 (inactive)
[7]
  z-score: 0.504 (inactive)
[8]
  z-score: 0.749 (inactive)
[9]
  z-score: -1.14
[10]
  composite z-score: 0.191

## CN(C)CCCNC(=O)[C@@]1(c2ccc([N+](=O)[O-])cc2)CC(=O)N(C2CCCCC2)[C@@H]1c1ccc(CO)cc1
[1]
  z-score: -0.252
[2]
  z-score: -1.59 (inactive)
[3]
  z-score: -0.0665 (inactive)
[4]
  composite z-score: 0.456 (inactive)
[5]
  z-score: -0.177 (inactive)
[6]
  z-score: -0.0078 (inactive)
[7]
  z-score: 0.328 (inactive)
[8]
  z-score: -0.16 (inactive)
[9]
  z-score: -0.155
[10]
  composite z-score: -0.0073

## O=C1C[C@]2(c3ccc([N+](=O)[O-])cc3)C(=O)N(CCN3CCOCC3)c3cc(CO)ccc3[C@H]2N1C1CCCCC1
[1]
  z-score: -0.592
[2]
  z-score: -0.0979 (inactive)
[3]
  z-score: -0.399 (inactive)
[4]
  composite z-score: -7.11 (inactive)
[5]
  z-score: 0.0993 (inactive)
[6]
  z-score: -0.974 (inactive)
[7]
  z-score: 1.06 (inactive)
[8]
  z-score: 1.66 (inactive)
[9]
  z-score: 0.186
[10]
  composite z-score: -0.16
